PubChem BioAssay (Tox21)
Results filed as inconclusive are left out. Activity calls are given as the source filed them. Unless noted, calls come from the whole dose curve; as a rule, active = well fitted curve in the direction sought with a large enough effect in the repeat runs; inconclusive = weak or mixed curves; inactive = no such curve, though single readings can be large; an effect the other way counts as inactive or inconclusive.

Key:
[1] = qHTS assay to identify aromatase inhibitors - cell viability counter screen (AID 743084);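 note: cells stimulated with testosterone during compound exposure; nearly all actives have a fitted effect of over 55% in size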
[2] = target: Aryl hydrocarbon receptor (Homo sapiens) (UniProt P35869); experiment: qHTS assay to identify small molecule that activate the aryl hydrocarbon receptor (AhR) signaling pathway (AID 743085);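 note: HG2L7.5c1 human HepG2 liver cells with stably integrated DRE-driven firefly reporter; series mostly up to about 70 µM; nearly all actives have a fitted effect of over 15% in size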
Chain of Aryl hydrocarbon receptor (Homo sapiens) (P35869 whole entry, looked up): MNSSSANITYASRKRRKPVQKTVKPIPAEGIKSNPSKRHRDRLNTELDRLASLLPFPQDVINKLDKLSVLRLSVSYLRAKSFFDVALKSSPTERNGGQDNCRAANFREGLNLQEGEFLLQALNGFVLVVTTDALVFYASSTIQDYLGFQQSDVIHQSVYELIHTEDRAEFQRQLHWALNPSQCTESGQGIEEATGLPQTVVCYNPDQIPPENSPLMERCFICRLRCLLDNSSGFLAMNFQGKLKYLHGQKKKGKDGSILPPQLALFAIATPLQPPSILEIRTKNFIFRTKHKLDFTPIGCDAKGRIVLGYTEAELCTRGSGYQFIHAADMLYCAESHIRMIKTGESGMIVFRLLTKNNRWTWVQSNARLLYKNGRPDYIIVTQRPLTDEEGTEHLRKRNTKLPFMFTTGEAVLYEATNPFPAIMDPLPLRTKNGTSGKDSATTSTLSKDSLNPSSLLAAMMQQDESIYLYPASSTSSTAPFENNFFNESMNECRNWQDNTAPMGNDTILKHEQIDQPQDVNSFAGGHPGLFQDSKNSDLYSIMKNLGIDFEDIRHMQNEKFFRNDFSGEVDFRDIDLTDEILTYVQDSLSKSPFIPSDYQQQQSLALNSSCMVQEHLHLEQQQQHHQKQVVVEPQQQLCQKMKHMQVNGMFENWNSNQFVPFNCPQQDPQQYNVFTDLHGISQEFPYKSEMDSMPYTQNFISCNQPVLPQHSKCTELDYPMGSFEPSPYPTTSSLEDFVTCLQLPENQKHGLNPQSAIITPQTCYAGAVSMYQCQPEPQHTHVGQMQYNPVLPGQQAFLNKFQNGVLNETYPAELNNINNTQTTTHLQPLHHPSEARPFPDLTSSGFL
Summary of the method: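 Cell line HG2L7.5c1 (human hepatoma, 20× DRE-luc). Plated, 5 h 37C, compound/DMSO added, 24 h 37C. CellTiter-Fluor 30 min 37C → fluorescence; then ONE-Glo 30 min RT → luminescence.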

[3] = qHTS assay to identify small molecule that activate the aryl hydrocarbon receptor (AhR) signaling pathway - cell viability counter screen (AID 743086);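 note: HepG2 liver cells carrying the AhR DRE luciferase reporter; series mostly up to about 70 µM; nearly all actives have a fitted effect of over 45% in size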
Summary of the method: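 Cytotoxicity counter screen: CellTiter-Fluor signal (30 min, 37 C) in 4000 HepG2 cells/well carrying the DRE-luciferase reporter, following 24 h compound exposure at 37 C.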

[4] = target: Peroxisome proliferator-activated receptor gamma (Homo sapiens) (UniProt P37231); experiment: qHTS assay to identify small molecule agonists of the peroxisome proliferator-activated receptor gamma (PPARg) signaling pathway (AID 743094; active = well fitted activation curve with a large enough effect in the signal ratio in the repeat runs, not every such curve was filed as active; the % refers to the signal ratio)
Chain of Peroxisome proliferator-activated receptor gamma (Homo sapiens) (P37231 whole entry, looked up): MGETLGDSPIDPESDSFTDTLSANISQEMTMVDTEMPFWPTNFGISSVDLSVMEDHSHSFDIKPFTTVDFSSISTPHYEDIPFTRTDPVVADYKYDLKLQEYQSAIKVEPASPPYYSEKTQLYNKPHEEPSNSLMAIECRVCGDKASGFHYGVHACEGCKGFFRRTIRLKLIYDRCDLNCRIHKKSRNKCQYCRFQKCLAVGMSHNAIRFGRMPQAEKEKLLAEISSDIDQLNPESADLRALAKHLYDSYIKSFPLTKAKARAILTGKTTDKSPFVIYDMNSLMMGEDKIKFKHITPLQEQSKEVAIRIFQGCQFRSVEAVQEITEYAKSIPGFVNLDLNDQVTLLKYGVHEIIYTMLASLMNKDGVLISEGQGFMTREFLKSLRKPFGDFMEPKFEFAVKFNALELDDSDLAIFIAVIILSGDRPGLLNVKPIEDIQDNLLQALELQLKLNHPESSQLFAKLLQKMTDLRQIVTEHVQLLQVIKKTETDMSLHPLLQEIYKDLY
Summary of the method: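 Following 5 h plating at 37C, PPARg-bla HEK293H cells receive compound or DMSO for 17 h; fluorescence intensity is recorded after LiveBLAzer B/G loading for 1 h at room temperature.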

[5] = target: Peroxisome proliferator-activated receptor gamma (Homo sapiens) (UniProt P37231); experiment: qHTS assay to identify small molecule antagonists of the peroxisome proliferator-activated receptor gamma (PPARg) signaling pathway (AID 743191; calls by dose curve; note: series mostly up to about 63 µM; nearly all actives have a fitted effect of over 30% in size)
Summary of the method: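 Beta-lactamase reporter under UAS control in HEK293H PPARg-bla cells; compound treatment 17 h at 37C. Read-out: fluorescence intensity after 1 h room-temperature incubation with LiveBLAzer B/G FRET substrate.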

[6] = qHTS assay to identify small molecule antagonists of the peroxisome proliferator-activated receptor gamma (PPARg) signaling pathway - cell viability counter screen (AID 743194); note: nearly all actives have a fitted effect of over 55% in size
Summary of the method: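 Viability was measured as CellTiter-Glo luminescence in GeneBLAzer PPARg UAS-bla HEK293H cells. These cells had been exposed 17 h at 37 C to compounds together with rosiglitazone at 50 nM final, with the beta-lactamase readout taken in the same wells.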

[7] = qHTS assay for small molecule agonists of the antioxidant response element (ARE) signaling pathway (AID 743202; active = well fitted activation curve with a large enough effect in the signal ratio in the repeat runs, not every such curve was filed as active; the % refers to the signal ratio)
Summary of the method: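 An ARE-responsive beta-lactamase gene stably integrated in HepG2 cells serves as reporter. After 5 h plating and 16 h compound incubation at 37 C, fluorescence of the B/G FRET substrate was measured.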

[8] = qHTS assay for small molecule activators of the heat shock response signaling pathway - cell viability counter screen (AID 743209); note: nearly all actives have a fitted effect of over 50% in size
Summary of the method: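 Counter screen for cytotoxicity in HeLa HSE-bla reporter cells. Treatment was 5 h at 37 C; viability was detected by luminescent ATP assay (CellTiter-Glo) in the same wells as the beta-lactamase read.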

[9] = qHTS assay for small molecule activators of the heat shock response signaling pathway (AID 743210; active = well fitted activation curve with a large enough effect in the signal ratio in the repeat runs, with a control signal flat, not every such curve was filed as active; the % refers to the signal ratio;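 note: HeLa cells with beta-lactamase reporter driven by heat shock elements; series mostly up to about 63 µM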)
Summary of the method: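 In HSE-bla HeLa cells, 5 h compound incubation (37 C) precedes addition of LiveBLAzer B/G substrate; after 2.5 h at room temperature, fluorescence intensity indicates reporter induction.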

[10] = qHTS assay to identify small molecule agonists of the peroxisome proliferator-activated receptor delta (PPARd) signaling pathway - cell viability counter screen (AID 743211); note: nearly all actives have a fitted effect of over 55% in size
Summary of the method: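 HEK293H PPARd-bla, 3000 cells/well; 5 h preincubation 37C/5% CO2; cpd in DMSO, 17 h 37C; B/G FRET substrate 2 h RT; CellTiter-Glo 30 min RT, luminescence.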

[11] = target: Peroxisome proliferator-activated receptor delta (Homo sapiens) (UniProt Q03181); experiment: qHTS assay to identify small molecule agonists of the peroxisome proliferator-activated receptor delta (PPARd) signaling pathway (AID 743212; calls by dose curve)
Chain of Peroxisome proliferator-activated receptor delta (Homo sapiens) (Q03181 whole entry, looked up): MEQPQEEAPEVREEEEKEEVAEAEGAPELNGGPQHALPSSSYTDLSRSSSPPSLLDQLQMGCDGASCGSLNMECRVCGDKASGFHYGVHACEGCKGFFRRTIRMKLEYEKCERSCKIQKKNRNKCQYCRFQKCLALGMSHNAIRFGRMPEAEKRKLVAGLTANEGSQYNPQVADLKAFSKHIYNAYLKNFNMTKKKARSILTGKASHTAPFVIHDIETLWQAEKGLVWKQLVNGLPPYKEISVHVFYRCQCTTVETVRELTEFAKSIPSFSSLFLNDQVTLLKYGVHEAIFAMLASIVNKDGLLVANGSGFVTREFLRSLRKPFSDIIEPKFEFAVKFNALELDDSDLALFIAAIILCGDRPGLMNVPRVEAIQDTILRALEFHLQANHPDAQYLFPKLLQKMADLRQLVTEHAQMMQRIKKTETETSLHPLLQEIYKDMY
Summary of the method: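 HEK293H UAS-bla reporter cells, human PPARd system; compounds delivered in DMSO after 5 h plating, then at 37 C. Beta-lactamase FRET read, 2 h RT substrate step.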

[12] = qHTS assay to identify small molecule antagonists of the peroxisome proliferator-activated receptor delta (PPARd) signaling pathway - cell viability counter screen (AID 743213); note: nearly all actives have a fitted effect of over 50% in size
Summary of the method: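 Viability counter-screen, qHTS format: PPARd-bla HEK293H, L165041 300 nM final, 17 h compound exposure at 37 C, CellTiter-Glo luminescence after 30 min RT.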

[13] = target: Peroxisome proliferator-activated receptor delta (Homo sapiens) (UniProt Q03181); experiment: qHTS assay to identify small molecule antagonists of the peroxisome proliferator-activated receptor delta (PPARd) signaling pathway (AID 743215; active = well fitted inhibition curve with a large enough effect in the signal ratio in the repeat runs, not every such curve was filed as active; the % refers to the signal ratio;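 note: cells stimulated with agonist L165041 at 300 nM final during compound exposure; series mostly up to about 62 µM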)
Summary of the method: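 With L165041 present at 300 nM final, compounds were incubated 17 h at 37 C on PPARd UAS-bla HEK293H cells. A FRET-based beta-lactamase substrate was then applied for 2 h at room temperature and fluorescence intensity recorded.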

[14] = qHTS assay to identify small molecule agonists of the farnesoid-X-receptor (FXR) signaling pathway - cell viability counter screen (AID 743218); note: nearly all actives have a fitted effect of over 45% in size
Summary of the method: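 After 16 h at 37 C with test compounds, FXR-bla HEK 293T cells were given LiveBLAzer B/G substrate for 2 h at RT and then CellTiter-Glo; luminescence was taken after 30 min.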

[15] = qHTS assay to identify small molecule antagonists of the farnesoid-X-receptor (FXR) signaling pathway - cell viability counter screen (AID 743221; active = well fitted cell-killing curve with a large enough effect in the repeat runs, not every such curve was filed as active; note: nearly all actives have a fitted effect of over 50% in size)
Summary of the method: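 Luminescence from CellTiter-Glo measures cytotoxicity in GeneBLAzer FXR-UAS-bla HEK 293T cells. Cells were exposed to compounds with 50 uM chenodeoxycholic acid (final) for 16 h at 37 C, in wells also used for the reporter readout.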

[16] = target: Vitamin D3 receptor (Homo sapiens) (UniProt P11473); experiment: qHTS assay to identify small molecule agonists of the vitamin D receptor (VDR) signaling pathway (AID 743222; calls by dose curve)
Chain of Vitamin D3 receptor (Homo sapiens) (P11473 whole entry, looked up): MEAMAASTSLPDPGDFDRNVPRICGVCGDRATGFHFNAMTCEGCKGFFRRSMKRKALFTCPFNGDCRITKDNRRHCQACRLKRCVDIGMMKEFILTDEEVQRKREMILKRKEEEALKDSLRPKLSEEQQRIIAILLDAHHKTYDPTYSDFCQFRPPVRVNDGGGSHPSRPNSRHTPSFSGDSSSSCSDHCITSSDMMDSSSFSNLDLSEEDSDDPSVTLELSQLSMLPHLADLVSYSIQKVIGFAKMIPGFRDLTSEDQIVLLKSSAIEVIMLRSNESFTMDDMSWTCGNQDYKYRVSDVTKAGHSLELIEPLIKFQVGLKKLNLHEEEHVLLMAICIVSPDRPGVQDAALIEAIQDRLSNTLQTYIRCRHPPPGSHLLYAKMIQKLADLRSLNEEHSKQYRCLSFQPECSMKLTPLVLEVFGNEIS
Summary of the method: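 VDR-bla cells were seeded, left 4 h, treated with compounds in DMSO for 16 h, incubated 2 h at RT with B/G FRET substrate, and read for fluorescence.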

[17] = target: Vitamin D3 receptor (Homo sapiens) (UniProt P11473); experiment: qHTS assay to identify small molecule antagonists of the vitamin D receptor (VDR) signaling pathway (AID 743223; active = well fitted inhibition curve with a large enough effect in the signal ratio in the repeat runs, not every such curve was filed as active; the % refers to the signal ratio)
Summary of the method: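 Antagonist mode uses 1alpha,25-dihydroxyvitamin D3 at 3 nM final as stimulus. VDR-bla cells receive compounds in DMSO, incubate 16 h at 37C, then a beta-lactamase FRET substrate for 2 h at room temperature before fluorescence measurement.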

[18] = qHTS assay for small molecule agonists of the antioxidant response element (ARE) signaling pathway - cell viability counter screen (AID 743203; calls by dose curve; note: nearly all actives have a fitted effect of over 55% in size)
Summary of the method: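 Compounds in DMSO were pinned onto ARE-bla HepG2 cells plated 5 hrs earlier at 2,000 cells/well. Sixteen hours later at 37C/5% CO2, CellTiter-Glo was added and luminescence measured after 30 min at room temperature.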

[19] = target: Bile acid receptor (Homo sapiens) (UniProt Q96RI1); experiment: qHTS assay to identify small molecule antagonists of the farnesoid-X-receptor (FXR) signaling pathway (AID 743217; active = well fitted inhibition curve with a large enough effect in the signal ratio in the repeat runs, not every such curve was filed as active; the % refers to the signal ratio)
Chain of Bile acid receptor (Homo sapiens) (Q96RI1 whole entry, looked up): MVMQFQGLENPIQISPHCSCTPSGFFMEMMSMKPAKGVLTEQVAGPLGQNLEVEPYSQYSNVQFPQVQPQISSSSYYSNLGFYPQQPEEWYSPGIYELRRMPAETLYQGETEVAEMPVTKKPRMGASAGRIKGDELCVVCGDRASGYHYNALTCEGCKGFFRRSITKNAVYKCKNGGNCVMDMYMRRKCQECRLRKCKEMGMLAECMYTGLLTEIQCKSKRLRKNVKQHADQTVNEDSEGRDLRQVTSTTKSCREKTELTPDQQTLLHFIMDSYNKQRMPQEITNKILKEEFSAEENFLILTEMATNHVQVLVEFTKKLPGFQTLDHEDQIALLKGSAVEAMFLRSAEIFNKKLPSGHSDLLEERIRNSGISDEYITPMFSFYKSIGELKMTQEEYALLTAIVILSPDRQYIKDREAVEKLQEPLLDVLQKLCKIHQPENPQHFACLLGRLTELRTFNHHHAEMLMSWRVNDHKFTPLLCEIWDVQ
Summary of the method: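 In this cell-based antagonist screen, inhibition of CDCA-driven (50 uM final) UAS-beta-lactamase expression in HEK 293T cells was measured by FRET fluorescence following 16 h compound exposure at 37 °C.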

[20] = target: Bile acid receptor (Homo sapiens) (UniProt Q96RI1); experiment: qHTS assay to identify small molecule agonists of the farnesoid-X-receptor (FXR) signaling pathway (AID 743220; active = well fitted activation curve with a large enough effect in the signal ratio in the repeat runs, not every such curve was filed as active; the % refers to the signal ratio)
Summary of the method: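 Beta-lactamase reporter under UAS control in GeneBLAzer FXR HEK 293T cells (5000/well) measured with LiveBLAzer FRET substrate after 2 h at room temperature. Compound exposure lasted 16 h at 37C.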
% is set by controls: 0 for no effect and ±100 for the full control effect.

CC1(C)C(O)C(C)(C)C1O (stereo not given)
inactive: Potency [1] | Potency [2] | Potency [3] | outcome [4] | Potency [5] | outcome [6] | Potency [7] | outcome [8] | outcome [9] | Potency [10] | outcome [11] | Potency [12] | Potency [13] | Potency [14] | Potency [15] | outcome [16] | outcome [17]

CCC(C)S (stereo not given)
inactive: activity change, negative = cytotoxicity [1] -1.89% [at 3.79 µM] | activation [2] 2.05% [at 3.79 µM] | viability change, negative = cytotoxic [3] -4.09% [at 3.79 µM] | activation [4] 4.65% [at 3.17 µM] | ratio activity, negative = inhibition [5] 25.6% [at 2.7 µM] | activity change, negative = cytotoxicity [6] -9.73% [at 2.7 µM] | activation [7] 1.05% [at 3.74 µM] | viability change, negative = cytotoxic [18] 9.9% [at 3.74 µM] | activity change, negative = cytotoxicity [10] 2.23% [at 2.7 µM] | activation [11] -4.14% [at 2.7 µM] | viability change, negative = cytotoxic [12] 4.88% [at 2.83 µM] | ratio activity, negative = inhibition [13] 5.9% [at 2.83 µM] | activity change, negative = inhibition [19] 3.24% [at 2.69 µM] | viability change, negative = cytotoxic [14] 7.12% [at 2.7 µM] | activation [20] -0.872% [at 2.7 µM] | activity change, negative = cytotoxicity [15] 5.23% [at 2.69 µM] | activation [16] 12.2% [at 2.71 µM] | activity change, negative = inhibition [17] 0.31% [at 3.11 µM]

CC(=O)OCC(=O)[C@@]1(O)CCC2C3CCC4=CC(=O)CC[C@]4(C)C3[C@@H](O)C[C@@]21C (stereo not given in full)
inactive: Potency [1] | Potency [2] | Potency [3] | outcome [4] | Potency [5] | outcome [6] | Potency [7] | outcome [8] | outcome [9] | Potency [10] | outcome [11] | Potency [12] | outcome [19] | Potency [14] | outcome [20] | Potency [15] | outcome [16] | outcome [17]

CN1C(=O)N(C)C(O)C1O (stereo not given)
inactive: Potency [1] | Potency [2] | Potency [3] | outcome [4] | Potency [5] | outcome [6] | Potency [7] | outcome [11] | Potency [12] | Potency [14] | Potency [15] | outcome [16] | outcome [17]

CCCN(CCC)CCc1cccc2c1CC(=O)N2
inactive: Potency [1] | Potency [2] | Potency [3] | outcome [4] | Potency [5] | outcome [6] | Potency [7] | Potency [18] | outcome [9] | Potency [10] | outcome [11] | Potency [12] | Potency [14]

CC1=CC(C)C(C=O)CC1 (stereo not given)
inactive: Potency [1] | Potency [2] | Potency [3] | outcome [4] | Potency [5] | outcome [6] | Potency [7] | outcome [8] | outcome [9] | Potency [10] | outcome [11] | Potency [12] | Potency [14] | Potency [15] | outcome [16]

CC(C)NC(=O)NC(C)C
inactive: Potency [1] | Potency [2] | Potency [3] | outcome [4] | Potency [5] | outcome [6] | Potency [18] | outcome [8] | outcome [9] | Potency [10] | outcome [11] | Potency [12] | outcome [19] | outcome [20] | outcome [16] | outcome [17]

CCCCCCOC(=O)CCCCC(=O)OCCCCCC
inactive: Potency [1] | Potency [2] | Potency [3] | outcome [4] | Potency [5] | outcome [6] | Potency [18] | outcome [8] | outcome [9] | Potency [10] | outcome [11] | Potency [12] | outcome [19] | outcome [20] | outcome [16]

CCn1nc(C(=O)O)c(=O)c2cc3c(cc21)OCO3
inactive: Potency [1] | Potency [2] | Potency [3] | outcome [4] | Potency [5] | outcome [6] | Potency [7] | outcome [8] | Potency [10] | outcome [11] | Potency [12] | Potency [13] | Potency [14] | Potency [15] | outcome [16]
